Each structure is given as a SMILES string. Out of some 350,000 compounds screened, about 31,000 (8.9%) were called active. Not shown: some 15% with an inconclusive outcome. The list comes from a sample in which actives are over-represented; it also holds similar structures and randomly drawn compounds. A call without a number means that no potency is given here. Some compounds were tested as several samples or in several runs, with calls that do not always agree. A number with no mark means an inactive call. The call rests on the fitted dose curve; in most records, active means well fitted inhibition curve with a large enough effect; inconclusive means small, poorly fitted or top-dose-only effect; inactive means no such curve, though single readings can be large or run the other way.
Potency means the concentration at half of the fitted maximal effect.

In this test the target is Histone-lysine N-methyltransferase EHMT2 (Homo sapiens) (UniProt Q96KQ7). In words: qHTS Assay for Inhibitors of Histone Lysine Methyltransferase G9a. Further: nearly all actives have a fitted effect of over 75% in size. Particulars: G9a H3K9 monomethylation, AlphaScreen, 2 h; series mostly up to 59 µM. The essentials: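 G9a (20 nM) preincubated 15 min RT with compounds, then 500 nM biotinylated H3K9 peptide and 20 uM SAM added; 2 h RT reaction. Monomethyl-H3K9 product detected by AlphaScreen with anti-H3K9me1 antibody, streptavidin donor and anti-rabbit IgG acceptor beads.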
Chain of Histone-lysine N-methyltransferase EHMT2 (Homo sapiens) (Q96KQ7 913-1193 limits assumed): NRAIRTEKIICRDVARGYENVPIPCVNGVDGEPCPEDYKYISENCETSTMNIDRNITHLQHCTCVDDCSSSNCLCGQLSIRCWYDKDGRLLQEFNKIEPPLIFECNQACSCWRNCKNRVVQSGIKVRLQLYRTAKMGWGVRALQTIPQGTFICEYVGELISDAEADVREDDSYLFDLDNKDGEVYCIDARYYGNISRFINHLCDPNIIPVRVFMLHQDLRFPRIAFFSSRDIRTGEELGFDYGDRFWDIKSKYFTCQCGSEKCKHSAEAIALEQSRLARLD
As for `CCc1ccc(C(CNc2nc(C(F)(F)F)nc3ccccc23)N(C)C)cc1` (centres undefined), the Potency result is “inactive”.
Regarding `COC(=O)[C@]1(C)CCC[C@@]2(C)C3CC[C@]4(OC(C)=O)C[C@@]3(CCC21)CC4=NO` (some centres undefined), the activity, negative = inhibition is 3.11% [at 0.501 µM].
For the compound `CCc1ccccc1NC(=O)CSc1nnc(-c2ccccc2)c(-c2ccccc2)n1`, the Potency entry is “inactive”.
For the compound `CCc1ccccc1NC(=O)CSc1nnc([C@@H](NC(=O)OC(C)(C)C)C(C)C)o1`, the activity, negative = inhibition was 10.1% [at 2.33 µM].
As to `Cc1ccc(S(=O)(=O)n2cccc2CO)cc1`, the activity, negative = inhibition was 0.915% [at 2.33 µM].
For the compound `O=C(c1ccco1)N1CCN(C(=O)c2cc(-c3ccccc3F)no2)CC1`, the Potency result was “inactive”.
The same measure, in the same setting: with `COc1ccc2nc(N3CCN(C(=O)c4ccc([N+](=O)[O-])o4)CC3)sc2c1` the entry was “inactive”; with `CCOc1ccccc1CNC(=O)c1ccc(-n2c(C)cc3c2CCC(C)C3)cc1` (centres undefined), “inactive”.
Same read-out and setting: the same measure for `CCOC(=O)c1c(C)oc2nc(C)nc(Nc3ccc(CC)cc3)c12`: “inactive”; for `C=CCn1c(SCC(=O)NCCCO)nc2sc3c(c2c1=O)CCC3`: “inactive”.
In the case of `CCOC(=O)c1c(C)oc2nc(C)nc(N3CCN(c4ccc(OC)cc4)CC3)c12`, the Potency is 12.6 µM (active).
Same read-out and setting: the same measure for `COC(=O)c1ccc(C2CC(=O)Nc3cc(OC)c(OC)cc32)cc1` (centres undefined): “inactive”.
Turning to `COc1cc(OC)c(-n2c(C)cc(C=O)c2C)cc1Cl`, the Potency entry is “inactive”.
For `Cc1cc(-c2csc(N)n2)c(C)n1Cc1ccccc1`, the Potency was 28.2 µM (active).
Consider `COc1ccccc1C1CCN(c2ccc([N+](=O)[O-])cn2)CC1`, for which the Potency result is “inactive”.
Take `COc1ccc(CNC(=O)CN(c2ccc(OC)c(Cl)c2)S(=O)(=O)c2ccc(C)cc2)cc1`: the activity, negative = inhibition was 33.2% [at 102 µM].
As for `O=c1c2cc(Br)ccc2nc(-c2cccc(Cl)c2)n1O`, the Potency entry is “inactive”.
Same read-out and setting: with `Cc1ccc(C(=O)COC(=O)C(Cc2c[nH]c3ccccc23)NC(=O)c2ccc(Br)cc2)cc1` (centres undefined) the entry was “inactive”; with `Cc1ccccc1CNC(=O)c1cccc(NC(=O)c2nsc3ccccc23)c1`, “inactive”; with `COC(=O)C1=C(C)N(c2ccc(Br)cc2)C(=O)/C1=C\c1ccco1`, “inactive”.
Still for that read-out and setting: the same measure for `CC(C)c1ccc(NC(=O)NC2CCCCC2)cc1`: “inactive”; for `Cc1cccc(Cn2c(SCCO)nc3c2c(=O)n(C)c(=O)n3C)c1`: “inactive”.
For `CCc1ccc(CNC(=O)C2CCN(c3nnc(C)c4c(C)n(-c5ccc(C)cc5)nc34)CC2)cc1`, the Potency entry was “inactive”.
On the same count and under the same terms, the same measure for `COc1cccc(-c2nc(CS(=O)(=O)CC(=O)NCCc3ccc(OC)c(OC)c3)c(C)o2)c1`: “inactive”; for `COc1cc(C(=O)NNC(=O)CN2C(=O)NC3(CCCC3)C2=O)cc(OC)c1OC`: “inactive”; for `CCn1c(C)c(C)c2cc(C(=O)N3CCN(c4cccc(C)c4C)CC3)ccc21`: 39.8 µM (active).
Consider `O=c1cc(-c2ccccc2)[nH]c2nc(Cl)ccc12`, for which the Potency was 20 µM (active) and the activity, negative = inhibition was 48.3% [at 12.7 µM].
For `Brc1ccc(CSc2ccc(-c3ccco3)nn2)cc1`, the Potency result is “inactive”.
As to `O=C(CNC(=O)c1ccc(Cl)cc1Cl)NCC(=O)Nc1ccccc1N1CCOCC1`, the Potency was 89.1 µM (active).
The same measure, in the same setting: the same measure for `CCCC(=O)Nc1cc(C(=O)NCc2ccc(OC)cc2)ccc1S(=O)(=O)c1ccc(Cl)cc1`: “inactive”; for `Cc1cccc(C(=O)N2CCc3c([nH]c4ccccc34)C2CC(C)C)n1` (centres undefined): “inactive”; for `C/C=C/c1ccc(OCCCCN2CCC(C)CC2)c(OC)c1`: “inactive”.
`CC1CCN(C(=O)/C(=C\c2ccccc2)NC(=O)c2ccccc2)CC1`: the Potency entry is “inactive”.
As to `O=C(/C=C/c1ccc(Cl)cc1Cl)c1cccnc1`, the Potency is 8.91 µM (active).
Same read-out and setting: the same measure for `CC(=O)Nc1ccc(S(=O)(=O)N2CCCC2C(=O)O)cc1` (centres undefined): “inactive”.
Turning to `O=C(Nc1ccccc1N1CCOCC1)c1ccncc1`, the activity, negative = inhibition was -10.3% [at 2.33 µM].
`CCOc1cccc(C(=O)Nc2nnc(S(=O)(=O)N(C)c3ccc(C)cc3)s2)c1`: the Potency entry was “inactive”.
Same read-out and setting: with `Cc1cc(C)c2nc(-c3ccco3)cc(C(=O)O)c2c1` the figure was 10 µM (active).
`CCOc1ccccc1NC(=O)C1=C(C)Nc2ncnn2C1c1ccc(NC(C)=O)cc1` (centres undefined): the Potency result is “inactive”.
In the case of `COc1ccc(Nc2cc(=O)n(-c3ccccc3)c3c2c(=O)n(C)c(=O)n3C)cc1`, the activity, negative = inhibition was -9.11% [at 102 µM].
In the case of `COc1ccc(-c2csc(-c3c(N)c(C(=O)c4ccc(OC)c(OC)c4)n4ccccc34)n2)cc1`, the Potency entry was “inactive”.
Same read-out and setting: with `COC(=O)N/N=C/c1c[n+]([O-])c2ccccc2[n+]1[O-]` the entry was “inactive”.
Same read-out and setting: with `O=c1cc2nc(-c3ccccc3)nc(SCCOc3ccc(Cl)cc3)n2[nH]1` the entry was “inactive”.
In the case of `CCc1ccc(C(=O)N2CCN(S(=O)(=O)c3sc(C(=O)O)c(C)c3C(=O)O)CC2)cc1`, the activity, negative = inhibition was 10.3% [at 2.33 µM].
Consider `CCn1c(=O)c(=O)n(CC)c2cc(N3CCCCC3)c(NC(=O)c3ccc(Cl)cc3)cc21`, for which the activity, negative = inhibition was 1.91% [at 12.7 µM].
Regarding `O=C(NCc1ccc(F)cc1)c1ccc(Cn2c(SCc3ccc(F)cc3)nc3cccnc32)cc1`, the Potency entry was “inactive”.
Still for that read-out and setting: with `CCOc1ccc(CC(=O)NC2CCN(Cc3ccccc3)CC2)cc1` the entry was “inactive”; with `C=CCN1C(=O)C(Cc2cccc(Cl)c2)S/C1=N/N=C/c1ccco1` (centres undefined), 10 µM (active); with `Cc1cccc(OCC(=O)NC2CC(C)(C)NC(C)(C)C2)c1`, “inactive”.
For `CCOc1ccccc1-c1cc(C(=O)N2CCOCC2)c2ccccc2n1`, the activity, negative = inhibition was 45.7% [at 102 µM].
Take `FC(F)(F)c1ccc2nnc(-c3c(Cl)cccc3Cl)n2c1`: the Potency is 44.7 µM (active).
Turning to `Cc1ccc2c(CSc3nncs3)cc(=O)oc2c1`, the Potency was 50.1 µM (active).
Still for that read-out and setting: the same measure for `O=C(CSc1ccc(-c2ccc(F)cc2)nn1)Nc1ccc2c(c1)OCCO2`: “inactive”; for `Cc1ccc2[nH]c(C)c(CCNC(=O)NC3CCCCC3)c2c1`: “inactive”.
For `O=C(NC1CCCC1)c1cc(-c2ccccc2)on1`, the activity, negative = inhibition is 7.25% [at 102 µM].
As to `CCOc1cc(NC(=S)NCc2ccco2)c(OCC)cc1NC(=O)c1ccco1`, the Potency result was “inactive”.
On the same count and under the same terms, with `COC(=O)C1CCN(C(=O)c2cc(=O)[nH]c3ccccc23)CC1` the entry was “inactive”; with `Cc1ccnc(NC(=O)CCC(=O)N(CC(=O)NCCc2ccccc2)Cc2cccs2)c1`, “inactive”.
The same measure, in the same setting: with `O=C(CSc1cccc[n+]1[O-])c1ccc(-c2ccccc2)cc1` the figure was 3.55 µM (active).
As for `Cc1oc2ccc(O)c(CN3CCCCC3)c2c1C(=O)Nc1cccc(C(F)(F)F)c1`, the Potency result is “inactive”.
Take `O=C(CSc1nnc(-c2cnccn2)n1Cc1ccco1)c1ccc(Cl)c(Cl)c1`: the Potency is 50.1 µM (active).
Consider `Cc1ccc(CN2CCN(Cc3cn(C)nc3-c3ccccc3)CC2CCO)o1` (centres undefined), for which the activity, negative = inhibition is 2.66% [at 102 µM].
With `O=C(Nc1ccccc1N1CCCC1)c1ccc2ccccc2c1`, the Potency was 44.7 µM (active).
Same read-out and setting: with `COCCNC(=S)N(Cc1cccnc1)Cc1ccc(OC)c(OC)c1` the entry was “inactive”.
Take `O=C(NC1CC(=O)N(c2ccc(Cl)cc2)C1)C1CCCC1` (centres undefined): the Potency entry is “inactive”.
Still for that read-out and setting: the same measure for `Nc1ccc(S(=O)(=O)NC(=O)c2ccccc2)cc1`: “inactive”; for `O=C(Cn1c[n+](CC(=O)c2ccc([N+](=O)[O-])cc2)cn1)c1ccc([N+](=O)[O-])cc1`: “inactive”.
Same read-out and setting: with `CCN(CC)S(=O)(=O)c1ccc(N2CCN(C)CC2)c(NC(=O)Nc2ccccc2F)c1` the figure was 39.8 µM (active); with `Cc1ccc(C(=O)N2CC(=O)Nc3ccccc32)o1`, “inactive”.
On to `CCSc1nc(C)c(CCOc2cccc(C)c2)c(=O)[nH]1`, for which the Potency result is “inactive”.
In the case of `CC1CCCCN1S(=O)(=O)CCNC(=O)c1ccccc1` (centres undefined), the Potency entry was “inactive”.
For `CSc1nn(Cc2cccc(C)c2)c(N)c1S(=O)(=O)c1ccccc1`, the Potency entry is “inactive”.
Still for that read-out and setting: the same measure for `CCCc1[nH]nc2c1C(C1CC=CCC1)C(C#N)=C(N)O2` (centres undefined): “inactive”; for `Cc1ccc(N2C(=O)CC(NCc3ccc4c(c3)OCO4)C2=O)cc1Cl` (centres undefined): 39.8 µM (active).
With `CC(C)COc1ccc(C(=O)OCC(=O)NCCC2=CCCCC2)cc1`, the Potency result is “inactive”.
`CCOC(=O)C1CCCN(C(=O)c2ccc3c(c2)sc2nc(-c4ccc(CC)cc4)cn23)C1` (centres undefined): the Potency entry is “inactive”.
Regarding `Cc1nn(Cc2ccccc2)c(C)c1C(=O)NCCN1C(=O)S/C(=C\c2ccc(F)cc2)C1=O`, the Potency result is “inactive”.
For the compound `COc1ccc(-c2cc(C(=O)N3CCN(Cc4ccc5c(c4)OCO5)CC3)on2)cc1OC`, the Potency entry is “inactive”.
On the same count and under the same terms, the same measure for `COc1ccccc1N1CCN(c2ccc(=O)n(CC(=O)NCc3ccc(OC(C)C)cc3)n2)CC1`: “inactive”.
In the case of `CCOC(=O)c1c(NC(=O)CCC(=O)NCc2ccco2)sc2c1CCCC2`, the Potency entry is “inactive”.
Take `O=C(COC(=O)Cn1cnc2ccccc2c1=O)NCc1ccccc1Cl`: the Potency result is “inactive”.
`COc1ccccc1-c1cc(C(=O)N2CCCCC2)no1`: the activity, negative = inhibition is 9.56% [at 102 µM].
`CCOCCCN1C(=O)C2C(C(=O)Nc3ccc(OCC)cc3)C3C=CC2(O3)C1C(=O)NC1CCCCC1` (centres undefined): the Potency entry is “inactive”.
The same measure, in the same setting: the same measure for `CCN(CC)CCN1C(=O)C2C(C(=O)Nc3ccc(Br)cc3)C3C=CC2(O3)C1C(=O)NC1CCCCC1` (centres undefined): 50.1 µM (active); for `CNC(=S)N/N=C/c1ccc(N2CCOCC2)s1`: 28.2 µM (active).
Turning to `CCOc1ccc(CCNC(=O)COC(=O)C2CCN(c3ccc(C(F)(F)F)cn3)CC2)cc1OCC`, the Potency result is “inactive”.
As for `CC1CCN(CCC(=O)Nc2ccccc2)CC1`, the activity, negative = inhibition is 6.18% [at 102 µM].
Take `COc1ccc(C(=O)Nc2cc(C)ccc2NC(=O)COc2ccccc2)cc1`: the Potency entry was “inactive”.
`COc1cc(OC)c2c(c1)OC(=O)CC2c1cc(OC)c(OC)c(OC)c1` (centres undefined): the Potency result was “inactive”.
As to `c1ccc(CNc2ncnc3[nH]ncc23)cc1`, the Potency result is “inactive”.
Still for that read-out and setting: with `O=C(CSc1ncc(S(=O)(=O)c2ccc(Br)cc2)c(=O)[nH]1)Nc1ccc2c(c1)OCCO2` the entry was “inactive”; with `O=C(CC1(O)C(=O)N(CN2CCOCC2)c2ccccc21)c1ccccc1` (centres undefined), “inactive”; with `Cc1cc(C)cc(NC(=O)Cn2nc(N3CCN(c4ccccc4)CC3)ccc2=O)c1`, “inactive”.
